Source: PubChem BioAssay (The Scripps Research Institute Molecular Screening Center)
TEAD-YAP block – TEAD-YAP interaction inhibition; HEK-TIYL cells, TEAD-Gal4/YAP UAS-luciferase luminescence; inhibition, % at 9.12 µM; 640,000 compounds, 1.4% hits; AID 1259422; in the data active = inhibition above about 32%
FBW7 activator – human FBW7 E3 ligase activation, primary screen; Q969H0; AlphaScreen FBW7–phospho-cyclin E peptide binding, activator screen; normalized activity (activation), % at 26.1 µM; 650,000 compounds, 0.13% hits; AID 1259310; in the data active = normalized activity above about 1.9%;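 note: purified mutant Fbw7 with reduced substrate affinity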
Target sequence (Q969H0 whole entry, looked up): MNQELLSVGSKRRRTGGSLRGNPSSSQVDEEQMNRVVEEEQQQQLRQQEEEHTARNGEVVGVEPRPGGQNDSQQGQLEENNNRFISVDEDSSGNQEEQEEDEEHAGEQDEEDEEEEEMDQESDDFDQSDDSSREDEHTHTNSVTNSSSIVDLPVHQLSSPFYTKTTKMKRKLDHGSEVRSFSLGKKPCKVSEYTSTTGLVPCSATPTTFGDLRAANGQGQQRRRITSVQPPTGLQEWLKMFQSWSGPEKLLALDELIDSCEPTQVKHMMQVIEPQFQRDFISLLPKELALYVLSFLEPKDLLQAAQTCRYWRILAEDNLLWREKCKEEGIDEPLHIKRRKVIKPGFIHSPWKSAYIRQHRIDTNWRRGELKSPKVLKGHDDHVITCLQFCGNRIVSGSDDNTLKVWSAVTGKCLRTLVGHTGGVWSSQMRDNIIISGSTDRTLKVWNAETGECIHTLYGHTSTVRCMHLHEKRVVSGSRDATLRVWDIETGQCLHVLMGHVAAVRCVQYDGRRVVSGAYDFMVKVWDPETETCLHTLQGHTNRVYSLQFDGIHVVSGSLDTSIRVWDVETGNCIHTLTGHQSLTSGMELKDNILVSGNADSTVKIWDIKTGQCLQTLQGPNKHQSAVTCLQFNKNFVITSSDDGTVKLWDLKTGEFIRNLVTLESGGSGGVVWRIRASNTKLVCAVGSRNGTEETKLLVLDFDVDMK
MITF primary – human MITF inhibition, primary screen; AID 1259374; O75030; 650,000 compounds, 0.91% hits; inhibition, % at 2.6 µM; AlphaScreen MITF homodimerization, bead proximity signal; in the data active = inhibition above about 50%
GPR151 ag – human GPR151 activation; activation, % at 11.2 µM; Q8TDV0; 650,000 compounds, 1% hits; PathHunter beta-arrestin GPR151 cells, luminescence; in the data active = activation above about 4.9%
A number is an active result; – = inactive. Rows were chosen to be rich in hits. Some 3.5% of all compounds tested hit in one or more screens of this group.

SMILES | TEAD-YAP block | FBW7 activator | MITF primary | GPR151 ag
O=CN1CCCN(C(=O)C2CC(Cc3cccc4ccccc34)=NO2)CC1 (stereo not drawn) | – | – | – | –
NC(=O)C(=O)N/N=C/c1cccc(O)c1O | – | – | 56.3 | –
O=C(Nc1ccccc1C(=O)NC1CCCCC1)c1cccc(S(=O)(=O)NC2CCCCC2)c1 | – | – | – | –
CSc1nc2ccccc2n1Cc1c(C)ccc2ccccc12 | – | – | – | –
CN(Cc1cnccn1)C(=O)CC1C(=O)NCCN1Cc1cccs1 (stereo not drawn) | – | – | – | –
Cc1ccc(-n2c(-c3ccc(Cl)cc3)c[n+]3c2CCC3)cc1 | 63.9 | – | – | –
O=C(Cc1ccc(F)cc1)Nc1cc(-c2cn[nH]c2)ccn1 | 82 | – | – | –
CCOc1ccc(/C(O)=C2/C(=O)C(=O)N(CCN(C)C)C2c2ccc(N(C)C)cc2)c(C)c1 (stereo not drawn) | – | – | – | –
COc1ccc(N2CCN(C(=O)CCl)CC2)cc1 | 49 | – | – | –
CCOc1ccccc1NC(=O)c1cc(OCC)c(OCC)c(OCC)c1 | – | – | – | –
COc1ccc(-c2c(C)oc3cc(OS(C)(=O)=O)ccc3c2=O)cc1 | 37 | – | – | –
COC(=O)N1CCC(=O)Nc2ccccc21 | – | – | – | –
CC(c1ccc([N+](=O)[O-])cc1)c1nc(-c2ccccn2)no1 (stereo not drawn) | 67 | – | – | –
OCCC1CN(Cc2nc(-c3ccccc3)no2)CCN1C1CCCC1 (stereo not drawn) | – | – | – | –
COCc1cc(C)nc(SCc2cnc(C)nc2N)c1C#N | – | – | – | –
CN(c1ncnc2c1cnn2-c1ccccc1)C1CCCCC1 | 93 | – | – | –
COc1ccc(C2C3=C(Nc4[nH]c(=O)[nH]c(=O)c42)c2ccccc2C3=O)cc1 (stereo not drawn) | 56.1 | – | – | –
Cc1nn(C)c(C)c1CN(C)S(=O)(=O)c1ccc2ccccc2c1 | 56 | – | – | –
O=C(Nc1cccc(F)c1)c1ccc(Oc2ccccc2)cc1 | – | – | – | –
CCOC(=O)c1c(NC(=O)CN2CCN(CC)C(=O)C2=O)sc2c1CCCC2 | 44.5 | – | – | –
O=C(N/N=C/c1cc(Br)cc([N+](=O)[O-])c1O)c1cccc2ccccc12 | – | – | – | –
CN1CCN(c2cc(-c3ccncc3)nc(-c3cccnc3)n2)CC1 | 61 | – | – | –
O=C(NCCn1cc(SCC(=O)N2CCCCCC2)c2ccccc21)c1c(F)cccc1F | 34 | – | – | –
COc1ccc(CNS(=O)(=O)c2ccc(C3CNC(=O)C3)cc2)cc1 (stereo not drawn) | – | – | – | –
CCN(Cc1ccccc1)S(=O)(=O)c1cc(C(=O)Nc2ccc(Oc3ccccc3)cc2)ccc1F | 66 | – | – | –
SMILES | TEAD-YAP block | FBW7 activator | MITF primary | GPR151 ag
Cc1ccc2c(c1)sc1nc(-c3cc4ccccc4oc3=O)cn12 | 66 | – | – | –
Cc1cc(/C=C(\C#N)c2nc3ccccc3[nH]2)c(C)n1-c1ccc(F)cc1 | 71 | – | – | –
Fc1ccc(C2Nc3ccc(OC(F)(F)F)cc3C3C=CCC32)cc1 (stereo not drawn) | – | – | – | –
COC(=O)C1=NN(C(C)=O)C2C(=O)N(c3ccc(Cl)cc3)C(=O)C12 (stereo not drawn) | – | – | – | –
O=C(N/N=C/c1cc(Br)c(O)c(Br)c1)c1cc(O)c(O)c(O)c1 | – | – | 89.6 | –
Fc1cc(-c2ccnc(Nc3ccc(N4CCOCC4)cc3)n2)cc(N2CCN(C3CC3)CC2)c1 | 48 | – | – | –
O=C(O)C1Nc2ccc3ccccc3c2C2C=CCC12 (stereo not drawn) | – | – | – | –
c1ccc(-c2cc(NC3CC3)nc(-c3ccccn3)n2)cc1 | 92 | – | – | –
Oc1c(CN2CCN(Cc3ccc4cccnc4c3O)CC2)ccc2cccnc12 | 38.0 | – | 113.8 | –
Oc1ccc(CCNc2nc(Nc3ncccn3)nc3c2ncn3-c2ccsc2)cc1 | 56 | – | – | –
CCN(CC)c1ccc(C(NC(=O)C(C)C)c2ccc3cccnc3c2O)cc1 (stereo not drawn) | 74 | – | – | –
C=CCNC(=S)N/N=C(\C)c1ccccn1 | 89.5 | – | 60.1 | –
OCCC1CCCCN1c1ccnc2c(-c3ccoc3)cnn12 (stereo not drawn) | – | – | – | –
O=C(O)c1cccc(-c2cnn3c(N4CCC[C@H]4CO)ccnc23)c1 | 101 | – | – | –
CC(=O)N(C1=C(N2CCOCC2)C(=O)c2ccccc2C1=O)c1cccc(Cl)c1 | – | – | – | –
Cc1ccc(C)c(/C=N/Nc2nc(C)cc(=O)[nH]2)c1 | – | – | – | –
CCc1ccc(OCC(=O)Nc2cccc(C)n2)c(Br)c1 | – | – | – | –
CC(=O)c1ccc2c(c1)C1C=CCC1C(C(=O)O)N2 (stereo not drawn) | – | – | 79 | –
COc1cccc2sc(Nc3nc(-c4ccncc4)cs3)nc12 | 44.6 | – | – | –
COc1ccc(S(=O)(=O)N(Cc2ccccc2)c2ccccc2C(=O)NCc2ccncc2)cc1 | 56 | – | – | –
